Assay [1] is described as follows: Cell Viability - HepG2 (AID 433; calls by dose curve;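 also: potency is read from the fitted curve at half-maximal effect; potency for ATP loss meaning cytotoxicity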). The following applies: qHTS. Put shortly:
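Cytotoxicity is scored as loss of intracellular ATP in HepG2 cells exposed to compounds for 40 h. Concentration-response curves, normalized to DMSO and 100 uM tamoxifen, give AC50 values.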
Background: In qHTS, concentration-response curves come from the screen itself.

The nature of assay [2]: Cellular Toxicity (caspase-3) SHSY5Y (AID 657). The following applies: SH-SY5Y caspase-3 activation; series mostly up to 91.7 µM. A digest of the protocol:
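Cells plated and incubated 5 h at 37 °C, dosed over a concentration range, incubated 16 h, then given Caspase-Glo 3/7 reagent for 1 h at room temperature before luminescence reading. Staurosporine (10 uM) defined full stimulation.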

The nature of assay [3]: MultiTox-Fluor Cytotoxicity Assay - LYMP1-003 - Dead Cells (AID 961). Also: nearly all actives have a fitted effect of over 70% in size. Also: potency is read from the fitted curve at half-maximal effect. The settings on record: LYMP1-003 lymphoblastoid cells, dead-cell protease fluorescence; series mostly up to 92.2 µM. A digest of the protocol:
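LYMP1-003 human lymphoblastoid cells (2500/well) exposed to compound 16 h at 37 C in complete medium; dead-cell protease read with bis-AAF-R110 fluorescence (Ex/Em 485/520) after 60 min at room temperature. Normalized to DMSO and 15 uM tetraoctylammonium bromide; AC50 from Hill fit.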

Assay [4] in a line: Cell Viability - LYMP2-009 (AID 968).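 Also: cells exposed to compound for 24 h at 37 °C; nearly all actives have a fitted effect of over 55% in size.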 Also: potency is read from the fitted curve at half-maximal effect. The settings on record: LYMP2-009 lymphoblastoid cell viability; series mostly up to 92.2 µM.
The nature of assay [5]: Cell Viability - LYMP2-017 (AID 972).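 Also: cells exposed to compound for 24 hours at 37 °C; nearly all actives have a fitted effect of over 55% in size.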 Also: potency is read from the fitted curve at half-maximal effect. The settings on record: LYMP2-017 lymphoblastoid cell viability; series mostly up to 92.2 µM. A digest of the protocol: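 Steps: plate 2500 lymphoblastoid cells per well; incubate 5 hr at 37 C; add compound across a concentration series and incubate 24 hr at 37 C; add CellTiter-Glo and read luminescence after 30 min at room temperature; fit Hill curves for AC50.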

The nature of assay [6]: Cell Viability - LYMP2-021 (AID 974).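 Also: compound exposure lasts 24 hours at 37 °C; nearly all actives have a fitted effect of over 55% in size.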 Also: potency is read from the fitted curve at half-maximal effect. The settings on record: LYMP2-021 lymphoblastoid cells viability; series mostly up to 92.2 µM. Put shortly:
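Concentration-response cytotoxicity in a human lymphoblastoid line: 24 hr treatment at 37 C in complete culture medium, tetraoctylammonium bromide as positive control, luminescent ATP quantitation as viability measure.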

Assay [7] can be described thus: Cell Viability - LYMP2-025 (AID 976).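 Also: cells exposed to compound for 24 h at 37 °C.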 Also: potency is read from the fitted curve at half-maximal effect. The settings on record: LYMP2-025 lymphoblastoid cell viability; series mostly up to 92.2 µM. Put shortly:
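In qHTS format, LYMP2-025 lymphoblastoid cells in complete culture medium received compound for 24 hr; ATP-based CellTiter-Glo signal gave viability, with AC50 derived by Hill equation.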

Assay [8] can be described thus: Cell Viability - LYMP2-007 (AID 979).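 Also: cells exposed to compound for 24 h before reading; nearly all actives have a fitted effect of over 60% in size.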 Also: potency is read from the fitted curve at half-maximal effect. The settings on record: LYMP2-007 lymphoblastoid cell viability; series mostly up to 92.2 µM. A digest of the protocol: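 Acute toxicity is scored as a concentration-dependent fall in intracellular ATP in human lymphoblastoid cells treated 24 hr at 37 C, measured by luciferase luminescence; Hill-equation modelling yields AC50.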

Assay [9] can be described thus: Cell Viability - LYMP2-012 (AID 982).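 Also: cellular ATP by luciferase luminescence where a drop means cytotoxicity; cells exposed to compound for one day before reading; nearly all actives have a fitted effect of over 55% in size.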 Also: potency is read from the fitted curve at half-maximal effect. The following applies: LYMP2-012 lymphoblastoid cell viability qHTS; series mostly up to 92.2 µM.
Assay [10] is described as follows: Cell Viability - LYMP2-020 (AID 986). Also: potency is read from the fitted curve at half-maximal effect. The following applies: series mostly up to 92.2 µM. Put shortly: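 Acute cytotoxicity in a human lymphoblastoid line is scored as a concentration-dependent fall in cellular ATP after 24 hr at 37 C in complete medium. The positive control is tetraoctylammonium bromide, and potency is given as Hill-fit AC50.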
The target in assay [11] is Voltage-gated inwardly rectifying potassium channel KCNH2 (Homo sapiens) (UniProt Q12809). Briefly: qHTS Assay for Small Molecule Inhibitors of the Human hERG Channel Activity (AID 588834).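 Also: lower thallium flux fluorescence means stronger hERG block; nearly all actives have a fitted effect of over 50% in size.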 Also: potency is read from the fitted curve at half-maximal effect. The following applies: U2OS BacMam hERG, FluxOR thallium flux fluorescence; series mostly up to 92.2 µM. Put shortly: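 Measured: FluxOR fluorescence after thallium stimulation in U2OS cells transduced with hERG by baculovirus. Compounds pre-incubated around 10 min; medium Opti-MEM with 2% FCS. AC50 from Hill equation.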
Voltage-gated inwardly rectifying potassium channel KCNH2 (Homo sapiens), sequence (Q12809 whole entry, looked up): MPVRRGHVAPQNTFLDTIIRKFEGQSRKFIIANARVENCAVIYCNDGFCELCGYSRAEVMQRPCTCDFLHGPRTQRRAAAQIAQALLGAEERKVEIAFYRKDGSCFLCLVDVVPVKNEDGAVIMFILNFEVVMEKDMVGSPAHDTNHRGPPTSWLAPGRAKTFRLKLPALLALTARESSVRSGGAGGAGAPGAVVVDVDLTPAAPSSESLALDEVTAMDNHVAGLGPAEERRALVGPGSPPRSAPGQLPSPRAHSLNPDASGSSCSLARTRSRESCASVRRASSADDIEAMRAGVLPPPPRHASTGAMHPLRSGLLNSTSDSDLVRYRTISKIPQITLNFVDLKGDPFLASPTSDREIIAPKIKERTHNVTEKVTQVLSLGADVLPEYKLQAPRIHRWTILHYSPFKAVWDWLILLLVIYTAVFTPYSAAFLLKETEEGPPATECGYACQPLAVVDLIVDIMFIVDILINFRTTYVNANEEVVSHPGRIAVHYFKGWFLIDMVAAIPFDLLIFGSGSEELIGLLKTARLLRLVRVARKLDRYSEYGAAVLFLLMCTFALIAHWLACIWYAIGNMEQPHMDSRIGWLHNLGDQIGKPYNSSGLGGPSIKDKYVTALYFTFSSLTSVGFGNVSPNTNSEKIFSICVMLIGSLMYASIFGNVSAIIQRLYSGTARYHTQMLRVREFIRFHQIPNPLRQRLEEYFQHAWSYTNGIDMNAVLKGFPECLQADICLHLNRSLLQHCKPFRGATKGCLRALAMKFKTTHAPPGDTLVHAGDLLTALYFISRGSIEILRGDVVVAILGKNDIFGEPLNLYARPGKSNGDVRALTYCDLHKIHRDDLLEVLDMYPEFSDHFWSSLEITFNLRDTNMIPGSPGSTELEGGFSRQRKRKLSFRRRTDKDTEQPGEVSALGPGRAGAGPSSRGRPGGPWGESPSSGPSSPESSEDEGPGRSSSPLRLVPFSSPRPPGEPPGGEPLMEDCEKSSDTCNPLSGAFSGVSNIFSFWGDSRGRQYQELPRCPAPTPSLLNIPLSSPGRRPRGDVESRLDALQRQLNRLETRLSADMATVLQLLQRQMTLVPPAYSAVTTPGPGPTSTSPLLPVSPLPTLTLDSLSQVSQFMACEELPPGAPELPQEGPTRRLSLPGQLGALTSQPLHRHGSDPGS

Assay [12] in a line: qHTS assay for small molecule disruptors of the mitochondrial membrane potential - 5 hr assay (AID 651755; calls by dose curve; also: nearly all actives have a fitted effect of over 40% in size; also: potency is read from the fitted curve at half-maximal effect). The settings on record: JC-1-type ratio dye; series mostly up to 92.2 µM. A digest of the protocol:
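HepG2 cells, attached overnight at 37C, were exposed to compound or DMSO for 5 hr at 37C, 5% CO2. Mito-MPS dye was then added for 30 min, and fluorescence read at 490/535 nm (monomers) and 540/590 nm (aggregates).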

Assay [13] is described as follows: qHTS assay for small molecule antagonists of the retinoid-related orphan receptor gamma (ROR-gamma) signaling pathway - cell viability counter screen (AID 720652; active = well fitted curve in the direction sought with a large enough effect in the repeat runs; an effect the other way counts as inactive or inconclusive;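 also: compound exposure lasted 16 hr before ATP read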; also: potency is read from the fitted curve at half-maximal effect). The settings on record: RORgamma reporter cell line viability counter screen; series mostly up to 92.2 µM. A digest of the protocol: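 Cytotoxicity is quantified via intracellular ATP (CellTiter-Glo luminescence) in doxycycline-induced CHO ROR response element-luciferase reporter cells treated with compound for 16 hr at 37 C, 5% CO2.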

Several values for one entry are separate records, joined by “and”; a condition that tells them apart may be missing. Equal entries are not always repeated. A number with no mark means an inactive call. Inconclusive results are not listed. Activity calls are given as the source filed them. Unless noted, calls follow the shape of the dose curve; as a rule, active = well fitted curve in the direction sought with a large enough effect; inconclusive = small, poorly fitted or top-dose-only effect, or another doubt; inactive = no such curve, though single readings can be large; an effect the other way counts as inactive or inconclusive. A value given as a limit tells only on which side of the number the result lay.

For the molecule `FC(F)(F)c1ccc(Cl)cc1`, in assay [1], the Potency is over 92 µM. In addition, the Potency entry in [2], in assay [3], in [4], in [5], in [6] and in assay [7] was “inactive” throughout. The Potency result in assay [8], in assay [9], in assay [10], in assay [11], in assay [12] and in assay [13] was “inactive” in each case.
As for `O=[N+]([O-])c1ccccc1Cl`, in [1], the Potency is over 92 µM.
As to `ClC1=C(Cl)C2(Cl)C3C(Cl)C(Cl)CC3C1(Cl)C2(Cl)Cl` (stereo unspecified), the Potency is over 92 µM in [1], 50.1 µM (active) in assay [3], 35.5 µM (active) in assay [11] and 66.8 µM (active) in [13]. Further, the Potency result in assay [4], in assay [6], in assay [7], in assay [9] and in [12] was “inactive” throughout.
Turning to `N#CSCSC#N`, the Potency in assay [1] is 50.3 µM (active); in assay [3] it was 25.1 µM (active); in [4], 5.01 µM (active); in assay [5], 5.01 µM (active); in assay [6] it was 5.01 µM (active); in assay [7], 10 µM (active). Further, the Potency was 6.31 µM (active) in assay [8]; 5.01 µM (active) in assay [9]; 5.01 µM (active) in [10]; 31.6 µM (active) in assay [11]; 9.44 µM (active) in [13]. Also, in assay [12], the Potency result is “inactive”.
`O=[N+]([O-])c1cc(C(F)(F)F)cc([N+](=O)[O-])c1Cl`: the Potency in assay [1] was over 92 µM; in assay [4], 31.6 µM (active); in [5], 31.6 µM (active); in assay [6], 31.6 µM (active); in [7], 50.1 µM (active); in assay [8], 39.8 µM (active). In addition, the Potency in assay [9] is 31.6 µM (active); in assay [10], 31.6 µM (active); in [13], 66.8 µM (active). The Potency result in [2], in [3], in [11] and in [12] was “inactive” each time.
Consider `O=C1C2(Cl)C3(Cl)C4(Cl)C(Cl)(Cl)C5(Cl)C3(Cl)C1(Cl)C5(Cl)C24Cl` (stereo unspecified), for which the Potency was 31.3 µM (active) and 59.3 µM (active) in [1]; 31.6 µM (active) and 39.8 µM (active) in assay [3]; 50.1 µM (active) in assay [4]; 50.1 µM (active) in [5]; 39.8 µM (active) and 50.1 µM (active) in [8]; 17.8 µM (active) and 28.2 µM (active) in assay [11]. The Potency is 4.22 µM (active) and 9.44 µM (active) in assay [12]; 26.6 µM (active) and 29.8 µM (active) in [13]. Also, the Potency entry in [2], in [9] and in [10] was “inactive” throughout.
As for `C#CCO`, the Potency in [1] was over 92 µM. The Potency entry in [2], in assay [3], in assay [4], in assay [5], in assay [6] and in assay [7] was “inactive” throughout. Besides, the Potency result in assay [8], in assay [9], in [10], in assay [11] and in [13] was “inactive” each time.
`Oc1c(Cl)cc(Cl)cc1Cl`: in assay [1], the Potency is over 92 µM.
Regarding `O=C(CCl)c1ccccc1`, the Potency entry in [2], in [11] and in assay [12] was “inactive” in each case. For the same molecule, the Potency in assay [3] is 31.6 µM (active); in [4], 10 µM (active); in assay [5] it was 10 µM (active); in assay [6] it was 10 µM (active); in assay [7], 12.6 µM (active); in assay [8], 10 µM (active). In addition, the figures for the Potency in assay [9], in [10] and in assay [13] were 10 µM (active), 7.94 µM (active) and 29.8 µM (active), respectively.
`CN(C)c1ccc(N=O)cc1`: the Potency entry in assay [2] and in assay [11] was “inactive” each time. Further, the Potency is 3.98 µM (active) in [3]; 1 µM (active) in assay [4]; 1 µM (active) in assay [5]; 0.794 µM (active) in assay [6]; 2.51 µM (active) in [7]; 0.794 µM (active) in assay [8]. Also, the Potency was 0.631 µM (active) in assay [9] and 1.26 µM (active) in assay [10].
As to `CC(=O)[O-].CC(=O)[O-].O.O.[Cd+2]`, the Potency result in [2], in assay [5], in [7] and in assay [12] was “inactive” throughout. In addition, the Potency was 50.1 µM (active) in [6], 39.8 µM (active) in assay [8] and 8.41 µM (active) in assay [13].

For the origin of these results see PubChem BioAssay (NCATS).
